Screening data from PubChem BioAssay.
Vaccinia mCherry: inhibitors of vaccinia virus infection (mCherry reporter signal). Vaccinia virus mCherry reporter infection, fluorescence. AID 720579. hit rate 0.63% among 310,000. Potency, µM (top dose mostly 36.5 µM), for inactives: top-dose activity change, negative = inhibition, actives largely listed as inhibitors; calls by dose curve; tested in A549 cells; further: on the % scale 0 is the no-effect control and ±100 the full control effect; nearly all actives have a fitted effect of over 35% in size
Vaccinia Venus: vaccinia inhibition (Venus reporter) | hit rate 0.46% among 330,000 | Potency, µM (top dose mostly 36.5 µM), without a hit: top-dose activity change, negative = inhibition, hits mostly inhibitors | Vaccinia virus Venus reporter expression, fluorescence | AID 720580; calls by dose curve; tested in A549 cells; further: on the % scale 0 is the no-effect control and ±100 the full control effect; nearly all actives have a fitted effect of over 30% in size
Pf growth 48h: inhibits P. falciparum growth in the first generation, 48 h; P. falciparum luciferase growth in erythrocytes, 48 h; Potency, µM (titrated, usually from 28.7 µM), without a hit: at the top dose activity change, negative = inhibition, usual class: inhibitors; hit rate 5.9% among 310,000; further: on the % scale 0 is the no-effect control and ±100 the full control effect
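Here the parasites carry a stable luciferase gene and grow inside erythrocytes in Albumax-based RPMI medium with compound for one erythrocytic cycle. Activity is scored as loss of luminescent signal.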
NS1 inh: inhibitors of influenza NS1 protein function; Potency, µM (highest dose often 46.1 µM), for inactives: at the top dose activity, positive = more growth; hit rate 0.4% among 270,000; AID 2326; calls by dose curve; further: actives are rising curves; nearly all actives have a fitted effect of over 50% in size
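Compounds were scored for reversing the slow growth caused by influenza A NS1 in S. cerevisiae, measured by optical density at 600 nm. Assay medium contained 2% galactose at pH 6.0; NS1-free yeast of the same strain were the positive control.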
HCV inhibitor: inhibitors of hepatitis C virus infection. hit rate 3.4% among 340,000. Huh7.5.1 HCVcc-Cre infection, luciferase reporter, 44 h. Potency, µM (highest dose often 41.8 µM), without a hit: at the highest dose activity change, negative = inhibition, hits mostly inhibitors. AID 651820; further: on the % scale 0 is the no-effect control and ±100 the full control effect
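After 44 h co-culture of compound, cells and HCVcc-Cre (~0.5 moi), substrate is added for 15 min at room temperature and luciferase measured over 15 sec. Cells were seeded at 1,000/well and pre-cultured 4 h.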
Pf growth 96h: P. falciparum growth inhibition at 96 hour, primary screen for plastid delayed-death inhibitors; P. falciparum luciferase reporter growth, 96 h; Potency, µM (doses to about 28.7 µM), inactives show at the top dose activity change, negative = inhibition, actives largely listed as inhibitors; hit rate 6.9% among 320,000; further: on the % scale 0 is the no-effect control and ±100 the full control effect
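Cell-based qHTS: luciferase-tagged P. falciparum in erythrocytes (2% hematocrit, 0.05% parasitemia final) incubated with compounds for 96 hours, 37 C, 5% CO2; luciferase detection reagent then added and luminescence measured.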
* hit, by the source's call; i = inactive; ? = inconclusive; . = no result shown; [ ] = dose if it differs, or a comment. The list is not random: actives were taken first. Their share in the collection is about 11%. Unless noted, the call rests on the fitted dose curve; in most records, active means well fitted inhibition curve with a large enough effect; inconclusive means small, poorly fitted or top-dose-only effect, or another doubt; inactive means no such curve, though single readings can be large or run the other way. Potency means the concentration at half of the fitted maximal effect.

SMILES	Vaccinia mCherry	Vaccinia Venus	Pf growth 48h	NS1 inh	HCV inhibitor	Pf growth 96h
Cc1ccc(C(=O)NC(=S)Nc2cccnc2Cl)cc1	-2.3%	-15.0%	79.5%	-3.0%	-23.4%	20.5%
COc1ccc(CNC(=O)C2=CC(c3ccc(OC)c(OC)c3)=NS(=O)(=O)N2C)cc1	8.5%	4.3%	-0.4%	13.4%	-21.4%	40.5%
CCCC(=O)Nc1ccc(S(=O)(=O)Nc2cc(C)nc(C)n2)cc1	i	-5.2%	13.6%	-0.9%	-6.5%	1.6%[5.75 µM]
CN(CCCNC(=O)CCC(=O)N1CCOc2ccc(Cl)cc21)Cc1ccccc1	8.6%	0.0%	2.8%	3.5%	-23.8%	14.7µM*
CC1CCC2(CC1)NC(=O)N(NC(=O)c1cccc(N(C)C)c1)C2=O (stereo not given)	.	.	-20.0%	.	-5.2%	-7.8%
Cc1ccc(N(C(=O)c2snc(C(N)=O)c2N)C(C(=O)NC2CCCC2)c2ccco2)cc1 (stereo not given)	-15.3%	-23.4%	13.1µM*	2.7%	-21.0%	15.2%
COc1ccc(NC(=S)NCc2ccc3c(c2)OCO3)cc1	-13.0%	14.3%	2.2%	.	-2.5%	1.65µM*
CN1CCN(S(=O)(=O)c2ccc(NC(=O)c3cccc(S(=O)(=O)N4CCCC4)c3)cc2)CC1	-3.2%[1.46 µM]	?	11.7µM*	-5.2%	?	?
CCCNS(=O)(=O)c1ccc(NC(=O)c2ccccn2)cc1	.	-17.2%	76.9%	0.4%	-8.1%	10.4µM*
CCOc1ccc(-c2nc(S(=O)(=O)c3ccccc3)c(NCc3cccnc3)o2)cc1	.	-7.2%	13.1µM*	?	?	.
Cc1cccc2c1Sc1ccc(Cl)cc1CC2N1CCNCC1 (stereo not given)	.	.	.	.	12.6µM*	.
O=C(COC(=O)C1=Cc2ccccc2OC1)NCc1ccccc1	-15.9%	-12.6%	0.4%	.	7.1%	?
COc1cc(C2C3=C(CCCC3=O)Nc3[nH]n(-c4ccccc4)c(=O)c32)ccc1OC(C)=O (stereo not given)	-7.9%	-13.3%	?	.	-28.4%	4.2%
CCN(CC)CCNc1nc2nonc2nc1NCCN(CC)CC	.	.	8.28µM*	3.9%	21.0%	11.7µM*
Cn1nnnc1SCCCNCc1ccc(-c2ccc(F)c(Cl)c2)o1	-9.7%	-9.4%	.	.	.	.
CCn1c(CNc2ccc(C(=O)O)cc2)nc2ccccc21	-9.8%	-2.6%	9.6%	6.1%	13.6%	3.3%
Cc1csc(SCC(=O)NC2CCCCC2)n1	.	-33.3%	16.6%	-5.2%	5.8%	.
CCN=C1SC(CC(=O)Nc2ccc(N3CCOCC3)cc2)C(=O)N1CC (stereo not given)	.	-7.8%	-0.3%	-7.9%	9.4%	.
Cc1ccc(S(=O)(=O)N(C)C)cc1NC(=O)C(C)N(C)Cc1sccc1C (stereo not given)	?	?	?	1.0%	7.08µM*	-22.6%
CC(=O)c1sc(NC(=O)c2ccc(COc3ccccc3Cl)o2)nc1C	-8.5%	4.1%	-4.9%	-5.0%	18.0%	-5.0%
COc1ccc(Br)cc1CNC(=O)C1CCCN(c2nc3ccccc3o2)C1 (stereo not given)	.	.	4.3%	1.8%	7.0%	5.86µM*
Cc1nc(-c2ccccc2)sc1C1(C)CC(c2ccccc2F)=NO1 (stereo not given)	13.8%	-7.6%	.	.	12.3%	.
Cc1cc(C)cc(N(CC(=O)NCc2ccco2)C(=O)CCC(=O)Nc2nccs2)c1	-5.8%	-16.3%	-2.5%	0.2%	-10.5%	3.2%
CCCN(C(=O)Cc1c(C(=O)O)[nH]c2ccc(Cl)cc12)c1ccc(OCC)cc1	-5.2%	-4.3%	.	.	.	.
O=C(Cc1ccccc1Cl)NO	-23.4%	-15.9%	.	.	.	.
SMILES	Vaccinia mCherry	Vaccinia Venus	Pf growth 48h	NS1 inh	HCV inhibitor	Pf growth 96h
COc1ccc(-c2nnc3n(CCc4ccccc4)c(=O)c4ccccc4n23)cc1OC	i	-21.3%	19.7%	-10.8%	?	11.7µM*
CCOC(=O)c1ccc(P(=O)(c2ccccc2)c2ccccc2)cc1	.	.	-27.3%	2.8%	-0.3%	-20.0%
O=C(/C=C/c1cccc(Br)c1)OCC(=O)N1CCN(c2ccccc2)CC1	.	.	6.0%	.	-15.4%	-13.6%
O=C(Nc1cccc(C(F)(F)F)c1)C(Sc1ncnc2ccccc12)c1ccccc1 (stereo not given)	-21.4%	-5.2%	7.38µM*	-17.8%	10.2%	?
CCOC(=O)CCc1c(C)nc2c(c(C)nn2-c2ccccc2)c1C	.	.	-8.5%[0.00184 µM]	-0.8%	6.3%	?
O=[N+]([O-])/C=C/c1cn(Cc2ccc(F)cc2)c2ccccc12	?	-29.6%	?	-84.2%	8.91µM*	?
CCOc1ccc(NC(=O)CCc2nnc3ccc(N4CCN(C)CC4)nn23)cc1	-16.7%	-16.0%	35.9%	14.9%	20.1%	-20.0%
CSc1cccc(NC(=O)C(C)C)c1	i	-2.6%	17.3%	1.6%	-6.1%	-2.3%
COc1ccc2c(c1)CCc1sc(NC(=O)c3ccc(Br)cc3)nc1-2	-10.2%	-15.0%	.	.	.	.
COc1ccc(-c2nn(-c3ccccc3)cc2C(=O)N/N=C/c2ccc([N+](=O)[O-])o2)cc1	i	2.1%	2.62µM*	?	-21.9%	3.9%
COc1ccc(CCC(=O)Nc2cc(Cl)ccc2N2CCN(C)CC2)cc1	.	?	7.38µM*	11.1%	?	4.65µM*
CCN(CC)CCN(C(=O)c1ccc([N+](=O)[O-])cc1)c1nc2c(OC)cccc2s1	.	.	-12.3%	.	-7.7%	?
C=C(C)CN(CC)C(=O)CCc1nnc(CCCc2ccccc2)o1	-1.6%	-0.2%	42.8%	-3.2%	6.7%	8.8%
Cc1ccccc1Cn1cc(S(=O)(=O)CC(=O)Nc2nccs2)c2ccccc21	-28.0%	-22.6%	11.7µM*	-11.6%	?	-29.1%
COc1ccc(C(C(=O)NC2CCCC2)N(C(=O)c2ccoc2C)c2ccc(C)c(C)c2)cc1 (stereo not given)	i	-14.1%	?	15.3%	-25.2%	1.04µM*
COc1ccccc1N1CCN(C(=O)C2CCN(S(=O)(=O)c3cnc[nH]3)CC2)CC1	-4.3%	0.2%	.	.	.	.
O=C(Cc1cccc(NC(=O)C2CCCN(C(=O)CCc3ccccc3)C2)c1)Nc1cccc(C(=O)N2CCOCC2)c1 (stereo not given)	-13.1%	-1.9%	.	.	?	.
COc1cc(NS(=O)(=O)c2cc(Br)cc3c2N(C(=O)C2CC2)CC3)cc(OC)c1	17.8µM*	?	.	.	.	.
COc1cc(NC(=O)c2nnn(Cc3ccc(SC)cc3)c2N)cc(OC)c1	-18.8%	-5.4%	.	-19.3%	?	11.7µM*
COc1ccc(O)c(C(=O)c2cnc3c(c2)c(=O)[nH]c(=O)n3C)c1	?	-12.9%	10.7%	6.4%	?	?
CCOC(=O)c1ccc(Nc2ccc(-c3ccc(OC)c(OC)c3)nn2)cc1	.	.	11.7µM*	-6.2%	?	-5.4%
Nc1cc(N)nc(SCC(=O)c2ccccc2)n1	-10.3%	-12.0%	18.5%	10.2%	15.0%	?
CCCSc1sc(C(=O)OC)c(-c2cccs2)c1C#N	-5.4%	-11.0%	10.4µM*	-3.3%	?	10.4µM*
